The whole screen tested about 5,500 compounds, of which about 2,000 (36%) were called active. Not shown: some 18% with an inconclusive outcome. Some of the results follow. Unmarked numbers belong to inactive results. No stated cut-off is given here; in the data, active means normalized growth mostly below about 0.91 (no sharp cut-off); inconclusive means no clear call, values can overlap the other calls; inactive means mostly above about 0.92.
Test: chemical genetic growth profiling, strain panel (AID 1159580);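 further: tested at 20 µM; growth read once vehicle control cultures reached saturation at 30 °C; 1 = growth at the plate median or of vehicle wells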
Conditions: S. cerevisiae deletion strains, growth OD

## Cc1ccc(Nc2ccnc3cc(Cl)ccc23)cc1F
Locus YAR019C, strain CDC15, stronger effect = lower value
  normalized growth: 0.997
Locus YBL105C, strain PKC1, stronger effect = lower value
  normalized growth: 0.993
Locus YBR135W, strain CKS1, stronger effect = lower value
  normalized growth: 0.995
Locus YBR136W, strain MEC1, stronger effect = lower value
  normalized growth: 0.995
Locus YBR160W, strain CDC28, stronger effect = lower value
  normalized growth: 0.988
Locus YDL017W, strain CDC7, stronger effect = lower value
  normalized growth: 1
Locus YDL028C, strain MPS1, stronger effect = lower value
  normalized growth: 0.991
Locus YDL101C, strain DUN1, stronger effect = lower value
  normalized growth: 0.992
Locus YDL108W, strain KIN28, stronger effect = lower value
  normalized growth: 0.995
Locus YDL132W, strain cdc53, stronger effect = lower value
  normalized growth: 0.987
Locus YDL214C, strain PRR2, stronger effect = lower value
  normalized growth: 0.942
Locus YDR052C, strain DBF4, stronger effect = lower value
  normalized growth: 0.991
Locus YDR054C, strain cdc34, stronger effect = lower value
  normalized growth: 0.985
Locus YDR226W, strain ADK1, stronger effect = lower value
  normalized growth: 0.997
Locus YDR477W, strain SNF1, stronger effect = lower value
  normalized growth: 0.946
Locus YER123W, strain YCK3, stronger effect = lower value
  normalized growth: 0.918
Locus YER133W, strain GLC7, stronger effect = lower value
  normalized growth: 0.96
Locus YFL009W, strain cdc4, stronger effect = lower value
  normalized growth: 0.983
Locus YFL029C, strain CAK1, stronger effect = lower value
  normalized growth: 0.986
Locus YFR003C, strain YPI1, stronger effect = lower value
  normalized growth: 0.996
Locus YFR019W, strain FAB1, stronger effect = lower value
  normalized growth: 0.943
Locus YFR028C, strain CDC14, stronger effect = lower value
  normalized growth: 0.989
Locus YGR040W, strain KSS1, stronger effect = lower value
  normalized growth: 0.945
Locus YGR052W, strain FMP48, stronger effect = lower value
  normalized growth: 1.06
Locus YGR092W, strain DBF2, stronger effect = lower value
  normalized growth: 0.973
Locus YHR030C, strain SLT2, stronger effect = lower value
  normalized growth: 0.826 (active)
Locus YHR079C, strain IRE1, stronger effect = lower value
  normalized growth: 0.96
Locus YHR082C, strain KSP1, stronger effect = lower value
  normalized growth: 1
Locus YHR205W, strain SCH9, stronger effect = lower value
  normalized growth: 0.915
Locus YIL147C, strain SLN1, stronger effect = lower value
  normalized growth: 0.992
Locus YJL095W, strain BCK1, stronger effect = lower value
  normalized growth: 0.905
Locus YJL128C, strain PBS2, stronger effect = lower value
  normalized growth: 0.935
Locus YJL157C, strain FAR1, stronger effect = lower value
  normalized growth: 0.965
Locus YJR016C, strain ILV3, stronger effect = lower value
  normalized growth: 0.998
Locus YJR066W, strain TOR1 (second series), stronger effect = lower value
  normalized growth: 0.946
Locus YJR066W, strain TOR1, stronger effect = lower value
  normalized growth: 0.967
Locus YKL048C, strain ELM1, stronger effect = lower value
  normalized growth: 0.943
Locus YKL067W, strain YNK1, stronger effect = lower value
  normalized growth: 0.937
Locus YKL101W, strain HSL1, stronger effect = lower value
  normalized growth: 0.951
Locus YKL193C, strain SDS22, stronger effect = lower value
  normalized growth: 0.997
Locus YKL203C, strain TOR2, stronger effect = lower value
  normalized growth: 0.977
Locus YLR113W, strain HOG1, stronger effect = lower value
  normalized growth: 0.924
Locus YLR133W, strain CKI1, stronger effect = lower value
  normalized growth: 0.94
Locus YLR403W, strain SFP1, stronger effect = lower value
  normalized growth: 0.951
Locus YML070W, strain DAK1, stronger effect = lower value
  normalized growth: 0.947
Locus YMR001C, strain CDC5, stronger effect = lower value
  normalized growth: 0.995
Locus YMR205C, strain PFK2 (second series), stronger effect = lower value
  normalized growth: 0.956
Locus YMR277W, strain FCP1, stronger effect = lower value
  normalized growth: 0.995
Locus YNL006W, strain LST8, stronger effect = lower value
  normalized growth: 1.01
Locus YNL020C, strain ARK1, stronger effect = lower value
  normalized growth: 0.943
Locus YNL161W, strain CBK1, stronger effect = lower value
  normalized growth: 1
Locus YNL183C, strain NPR1, stronger effect = lower value
  normalized growth: 0.936
Locus YNL207W, strain RIO2, stronger effect = lower value
  normalized growth: 0.997
Locus YNL222W, strain SSU72, stronger effect = lower value
  normalized growth: 1
Locus YNL307C, strain MCK1 (second series), stronger effect = lower value
  normalized growth: 0.918
Locus YOL078W, strain AVO1, stronger effect = lower value
  normalized growth: 0.997
Locus YOL136C, strain PFK27, stronger effect = lower value
  normalized growth: 0.934
Locus YOR061W, strain CKA2, stronger effect = lower value
  normalized growth: 0.978
Locus YOR119C, strain RIO1, stronger effect = lower value
  normalized growth: 1.04
Locus YOR231W, strain MKK1, stronger effect = lower value
  normalized growth: 0.972
Locus YOR329C, strain SCD5, stronger effect = lower value
  normalized growth: 0.996
Locus YPL031C, strain PHO85, stronger effect = lower value
  normalized growth: 0.947
Locus YPL153C, strain RAD53, stronger effect = lower value
  normalized growth: 0.938
Locus YPL204W, strain HRR25, stronger effect = lower value
  normalized growth: 0.927
Locus YPL209C, strain IPL1, stronger effect = lower value
  normalized growth: 0.998
Locus YPL256C, strain CLN2, stronger effect = lower value
  normalized growth: 0.92
Locus YPR025C, strain CCL1, stronger effect = lower value
  normalized growth: 0.99
Locus YPR106W, strain ISR1, stronger effect = lower value
  normalized growth: 0.994
Locus YPR111W, strain DBF20, stronger effect = lower value
  normalized growth: 0.976
Strain NNK1, stronger effect = lower value
  normalized growth: 0.981
Strain TSCII, stronger effect = lower value
  normalized growth: 0.99

Source: PubChem BioAssay AID1159580 (chemical genetic matrix, 2015)
